Molecules are shown by their SMILES. Values without a mark were called inactive. Calls of active or inactive are those of the source. Rule as the data show it, unless noted: active = inhibition above about 30%; inactive = the rest.

The target of test [1] is Nuclear receptor coactivator 3 (Homo sapiens) (UniProt Q9Y6Q9). In words: NCOA3 GAL4-fusion reporter inhibition – cell-based, luminescence, quadruplicate, confirmation (AID 588792;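 active = mean inhibition over 43.08%, the solvent-only control mean plus 3 SD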;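 also: 0% = DMSO treated cells and 100% = gossypol at 36 µM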). The conditions noted are these: HEK293 GAL4-SRC3 luciferase reporter, at 3.6 µM, stronger effect = higher value.
Test [2] has as its system transactivating tegument protein VP16 (Human herpesvirus 1), Gal4-VP16 luciferase reporter. In words: repression of VP16-driven luciferase reporter – cell-based, luminescence, high throughput, counter-screen for SRC3 inhibitor project (AID 588794). Conditions: mammalian cells, at 3.6 µM, stronger effect = higher value.
Test [3] has as its target Nuclear receptor coactivator 1 (Homo sapiens) (UniProt Q15788). Kind of test: NCOA1 GAL4-fusion reporter inhibition – cell-based, luminescence, quadruplicate, confirmation (AID 588820;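 active = mean inhibition above 46.68%, the untreated control wells mean plus 3 SD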;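 also: 0% = DMSO wells and 100% = gossypol 36 µM treated wells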). Conditions: HEK293 GAL4-SRC1 luciferase reporter, at 3.6 µM, stronger effect = higher value.
Test [4] can be described thus: repression of VP16-driven luciferase reporter – cell-based, luminescence, high throughput, counter-screen for SRC1 inhibitor project (AID 588824; in the data active = inhibition above about 25%). Conditions: cell-based VP16 transactivation luciferase luminescence; at 3.6 µM; stronger effect = higher value.
A short description of test [5]: StAR promoter reporter inhibitors, counter-screen for LRH-1 inverse agonist project, cell-based, luminescence, high throughput (AID 651611; in the data active = inhibition above about 28%). The conditions noted are these: StAR promoter luciferase reporter counterscreen, at 3.6 µM, stronger effect = higher value.
The target of test [6] is Nuclear receptor subfamily 5 group A member 2 (Homo sapiens) (UniProt O00482). In words: NR5A2 activity suppression in reporter cells – cell-based, luminescence, confirmation (AID 651613; in the data active = inhibition above about 42%;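 also: HEK293T cells co-transfected with LRH-1 and StAR promoter luciferase reporter; 0% = vehicle wells and 100% = parental cells lacking receptor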). The conditions noted are these: cell-based LRH-1 luciferase reporter, inverse agonism; at 3.6 µM; stronger effect = higher value.
Test [7] addresses Steroidogenic factor 1 (Homo sapiens) (UniProt Q13285). In words: inverse agonism at SF1 nuclear receptor – cell-based, luminescence, high throughput, counter-screen for LRH-1 inverse agonist project (AID 651614; in the data active = inhibition above about 44%;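 also: cells cotransfected with StAR promoter reporter and SF1 expression vector; 0% = vehicle on cells with receptor and 100% = vehicle on cells lacking receptor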). Conditions: cell-based SF1 luciferase reporter, at 3.6 µM, stronger effect = higher value.
Test [8] can be described thus: compounds suppressing VP16-driven luciferase signal – cell-based, luminescence, high throughput, counter-screen for LRH-1 inverse agonist project (AID 651615; in the data active = inhibition above about 33%). The conditions noted are these: Gal4-VP16 luciferase reporter cells, at 3.6 µM, stronger effect = higher value.
The subject of test [9] is transactivating tegument protein VP16 (Human herpesvirus 1). Kind of test: compounds suppressing VP16-driven luciferase signal – cell-based, luminescence, single concentration, counter-screen for SRC2 inhibitor project (AID 652007; in the data active = inhibition above about 36%). The conditions noted are these: cell-based VP16 transactivation luciferase reporter, at 8.9 µM, stronger effect = higher value.
Test [10] deals with Nuclear receptor coactivator 2 (Homo sapiens) (UniProt Q15596). In words: inhibition of GAL4-SRC2 driven luciferase expression – cell-based, luminescence, HEK293, triplicate, confirmation (AID 652008;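 active = mean inhibition above 46.5%, the solvent-only control mean plus 3 SD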;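 also: 0% = DMSO-treated cells and 100% = Gossypol at 36 µM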). Conditions: HEK293 GAL4-SRC2 luciferase reporter, at 8.9 µM, stronger effect = higher value.

Nuclear receptor coactivator 1 (Homo sapiens), sequence (Q15788 whole entry, looked up, the tested form may be a part): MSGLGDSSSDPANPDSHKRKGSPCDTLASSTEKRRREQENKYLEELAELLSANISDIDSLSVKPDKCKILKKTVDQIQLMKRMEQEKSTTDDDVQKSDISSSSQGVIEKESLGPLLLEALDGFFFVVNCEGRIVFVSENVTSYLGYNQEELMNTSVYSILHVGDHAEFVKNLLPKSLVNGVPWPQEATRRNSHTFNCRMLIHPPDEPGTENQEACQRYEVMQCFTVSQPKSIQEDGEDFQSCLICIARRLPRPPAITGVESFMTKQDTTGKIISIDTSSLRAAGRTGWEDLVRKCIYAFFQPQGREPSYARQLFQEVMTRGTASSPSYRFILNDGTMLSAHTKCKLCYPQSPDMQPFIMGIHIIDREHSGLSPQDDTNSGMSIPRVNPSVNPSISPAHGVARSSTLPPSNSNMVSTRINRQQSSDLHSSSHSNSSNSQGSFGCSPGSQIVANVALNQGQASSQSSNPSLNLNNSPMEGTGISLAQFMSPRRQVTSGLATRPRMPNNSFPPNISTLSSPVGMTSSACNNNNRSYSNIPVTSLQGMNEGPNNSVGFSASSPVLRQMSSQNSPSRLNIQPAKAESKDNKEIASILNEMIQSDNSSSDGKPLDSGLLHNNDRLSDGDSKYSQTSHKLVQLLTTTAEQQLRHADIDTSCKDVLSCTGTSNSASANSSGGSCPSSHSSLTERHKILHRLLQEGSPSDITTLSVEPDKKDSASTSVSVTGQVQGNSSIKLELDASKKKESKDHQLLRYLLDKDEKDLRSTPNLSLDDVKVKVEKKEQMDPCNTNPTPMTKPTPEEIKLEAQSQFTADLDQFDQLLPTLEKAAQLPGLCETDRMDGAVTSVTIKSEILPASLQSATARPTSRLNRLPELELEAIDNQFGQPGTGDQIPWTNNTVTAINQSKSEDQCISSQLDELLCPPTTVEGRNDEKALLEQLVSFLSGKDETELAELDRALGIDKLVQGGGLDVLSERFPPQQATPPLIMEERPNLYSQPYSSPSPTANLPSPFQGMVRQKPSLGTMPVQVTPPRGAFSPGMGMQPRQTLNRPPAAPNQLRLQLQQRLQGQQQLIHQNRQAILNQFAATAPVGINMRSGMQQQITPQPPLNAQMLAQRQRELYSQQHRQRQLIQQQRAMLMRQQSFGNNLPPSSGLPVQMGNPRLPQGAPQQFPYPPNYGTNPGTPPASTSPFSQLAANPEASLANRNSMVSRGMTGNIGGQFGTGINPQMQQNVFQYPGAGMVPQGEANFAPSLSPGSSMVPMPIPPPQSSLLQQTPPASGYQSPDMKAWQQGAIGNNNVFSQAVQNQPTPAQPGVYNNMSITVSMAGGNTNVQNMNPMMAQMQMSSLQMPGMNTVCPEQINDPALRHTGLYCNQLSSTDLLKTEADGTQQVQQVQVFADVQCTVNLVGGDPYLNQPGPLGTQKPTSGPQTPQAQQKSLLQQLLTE
Steroidogenic factor 1 (Homo sapiens), sequence (Q13285 whole entry, looked up, the tested form may be a part): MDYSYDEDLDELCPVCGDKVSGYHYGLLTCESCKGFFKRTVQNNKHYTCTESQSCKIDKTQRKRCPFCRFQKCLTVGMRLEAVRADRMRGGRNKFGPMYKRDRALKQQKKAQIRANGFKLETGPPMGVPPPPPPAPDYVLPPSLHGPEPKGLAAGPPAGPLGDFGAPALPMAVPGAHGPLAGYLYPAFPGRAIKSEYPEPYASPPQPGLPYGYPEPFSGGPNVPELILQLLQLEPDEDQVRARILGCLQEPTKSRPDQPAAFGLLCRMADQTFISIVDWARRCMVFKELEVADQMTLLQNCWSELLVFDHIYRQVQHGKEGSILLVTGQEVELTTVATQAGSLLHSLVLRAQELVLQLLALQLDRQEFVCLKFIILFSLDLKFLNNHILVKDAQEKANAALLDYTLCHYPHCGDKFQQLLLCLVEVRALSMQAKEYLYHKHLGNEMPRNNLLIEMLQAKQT
Nuclear receptor subfamily 5 group A member 2 (Homo sapiens), sequence (O00482 whole entry, looked up): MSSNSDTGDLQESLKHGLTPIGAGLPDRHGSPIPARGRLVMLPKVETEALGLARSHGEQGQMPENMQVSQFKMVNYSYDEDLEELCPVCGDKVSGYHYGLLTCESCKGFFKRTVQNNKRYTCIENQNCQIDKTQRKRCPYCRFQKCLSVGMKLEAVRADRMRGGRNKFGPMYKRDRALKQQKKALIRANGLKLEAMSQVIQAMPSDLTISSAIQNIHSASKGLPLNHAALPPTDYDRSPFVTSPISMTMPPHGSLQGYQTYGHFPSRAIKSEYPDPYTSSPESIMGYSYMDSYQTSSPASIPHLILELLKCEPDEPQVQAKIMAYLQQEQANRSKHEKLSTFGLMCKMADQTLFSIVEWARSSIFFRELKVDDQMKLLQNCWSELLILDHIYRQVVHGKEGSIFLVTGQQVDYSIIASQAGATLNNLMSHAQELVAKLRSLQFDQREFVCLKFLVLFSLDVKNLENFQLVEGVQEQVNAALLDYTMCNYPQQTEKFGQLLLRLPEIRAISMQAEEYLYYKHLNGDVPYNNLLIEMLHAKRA
Nuclear receptor coactivator 3 (Homo sapiens), sequence (Q9Y6Q9 whole entry, looked up, the tested form may be a part): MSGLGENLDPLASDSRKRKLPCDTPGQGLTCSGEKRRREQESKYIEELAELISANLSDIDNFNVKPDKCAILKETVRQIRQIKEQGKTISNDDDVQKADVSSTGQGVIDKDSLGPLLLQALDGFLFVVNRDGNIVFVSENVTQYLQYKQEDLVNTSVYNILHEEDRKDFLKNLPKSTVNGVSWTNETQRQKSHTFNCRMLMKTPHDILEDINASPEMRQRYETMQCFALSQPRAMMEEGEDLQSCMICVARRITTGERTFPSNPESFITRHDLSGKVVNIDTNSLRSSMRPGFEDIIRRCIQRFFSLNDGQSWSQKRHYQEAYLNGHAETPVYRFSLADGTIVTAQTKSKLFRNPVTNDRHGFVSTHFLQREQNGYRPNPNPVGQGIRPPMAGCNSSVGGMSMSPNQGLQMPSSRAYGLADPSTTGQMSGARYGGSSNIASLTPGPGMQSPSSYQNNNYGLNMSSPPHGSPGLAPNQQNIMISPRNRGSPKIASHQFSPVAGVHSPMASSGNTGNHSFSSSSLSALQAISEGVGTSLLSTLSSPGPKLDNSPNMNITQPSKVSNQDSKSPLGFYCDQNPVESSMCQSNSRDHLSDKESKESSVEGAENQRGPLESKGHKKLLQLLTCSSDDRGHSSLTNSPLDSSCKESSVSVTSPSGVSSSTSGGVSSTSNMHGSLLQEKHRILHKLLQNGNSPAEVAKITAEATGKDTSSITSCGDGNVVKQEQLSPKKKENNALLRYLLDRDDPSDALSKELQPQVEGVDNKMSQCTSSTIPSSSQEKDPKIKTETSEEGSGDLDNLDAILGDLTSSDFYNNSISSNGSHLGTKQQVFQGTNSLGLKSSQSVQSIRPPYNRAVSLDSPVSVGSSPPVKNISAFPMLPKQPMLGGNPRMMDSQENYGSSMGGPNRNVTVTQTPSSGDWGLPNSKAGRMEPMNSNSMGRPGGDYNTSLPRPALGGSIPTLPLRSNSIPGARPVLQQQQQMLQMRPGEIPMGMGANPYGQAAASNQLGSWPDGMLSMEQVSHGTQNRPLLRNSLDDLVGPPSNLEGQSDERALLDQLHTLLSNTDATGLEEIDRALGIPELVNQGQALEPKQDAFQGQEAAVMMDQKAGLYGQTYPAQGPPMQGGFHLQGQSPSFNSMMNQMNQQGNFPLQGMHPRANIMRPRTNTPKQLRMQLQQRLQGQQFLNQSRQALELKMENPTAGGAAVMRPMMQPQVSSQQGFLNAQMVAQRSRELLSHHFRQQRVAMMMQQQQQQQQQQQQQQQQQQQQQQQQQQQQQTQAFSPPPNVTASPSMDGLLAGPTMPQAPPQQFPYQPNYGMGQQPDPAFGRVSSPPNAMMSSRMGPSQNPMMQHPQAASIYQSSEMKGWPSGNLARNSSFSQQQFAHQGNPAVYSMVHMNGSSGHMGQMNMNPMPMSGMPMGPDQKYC

On to `COc1cccc(NC(=O)CSc2nnc(-c3cc(C)n(-c4ccccc4)c3C)o2)c1`, for which the inhibition is 46.8% (active) in test [1]; 23.3% in test [2]; 3.49% in test [3]; -14.5% in test [4]; -29.8% in test [5]; -55.2% in test [6]. Further, the inhibition is -12.4% in test [7], -23.9% in test [8], 11% in test [9] and 48.5% (active) in [10].
On to `Cc1[nH]c2ccccc2c(=O)c1C(=O)/C=C/c1ccccc1`, for which the inhibition in [1] was 76.1% (active); in [2], 58% (active); in test [3], 73.7% (active); in test [4], 59.6% (active); in test [5] it was 76.2% (active); in test [6], 90.2% (active). Moreover, the inhibition in test [7] was 82.9% (active); in [8], 77.8% (active); in [9], 39% (active); in test [10], 72.7% (active).
For `Nc1ccc(-c2cc3ccccc3oc2=O)cc1`, the inhibition in test [1] is 43.5% (active); in test [2], 20.6%; in test [3], 45%; in [4], 18.9%; in test [5], 52.2% (active); in [6], 73.5% (active). In addition, the inhibition was 65.2% (active) in test [7], 34.1% (active) in test [8], 67.1% (active) in test [9] and 94.6% (active) in test [10].
For `O=C(O)c1ccc(N/N=C/c2ccc3nccnc3c2)cc1`, the inhibition was 17.8% in test [1]; 10.9% in [2]; -44.9% in test [3]; 10.3% in test [4]; 48.4% (active) in test [5]; 21.4% in test [6]. The inhibition in [7] is 61% (active); in test [8] it was 14.8%; in test [9], 42.2% (active); in test [10], 75.5% (active).
In the case of `Cc1c(/C(O)=C2/C(=O)C(=O)N(CCN3CCOCC3)C2c2ccccn2)cnn1-c1ccccc1` (stereo not given), the inhibition in test [1] was 62.5% (active); in test [2] it was 41.7% (active); in test [3] it was 54.5% (active); in test [4] it was 26.1% (active); in test [5] it was 68.9% (active); in [6], 24.3%. Also, the inhibition in test [7] is 75.2% (active); in [8] it was 12.3%; in [9], 68.5% (active); in [10], 83.4% (active).
As for `CCOc1ccc(-c2noc(CCC(=O)O)n2)cc1`, the inhibition in test [1] was 18.2%; in test [2] it was 15.1%; in test [3], 18.5%; in [4], 5%; in test [5], 27.3%; in [6] it was 38.4%. Also, the inhibition in [7] was 23.1%; in test [8], 23.4%; in test [9], 71.3% (active); in [10] it was 86.1% (active).
In the case of `C(=NN1CCCCCC1)c1ccc2ccccc2n1`, the inhibition in test [1] was 88.6% (active); in test [2], 82.8% (active); in test [3], 68.3% (active); in test [4], 72.1% (active); in test [5] it was 87.8% (active); in test [6] it was 67% (active). For the same compound, the inhibition in test [7] was 87% (active); in [8] it was 70.8% (active); in [9], 92.4% (active); in [10] it was 94.9% (active).
On to `O=C(N/N=C/c1c(O)ccc2ccccc12)c1cccnc1`, for which the inhibition in test [1] is 71.2% (active); in test [2], 81.2% (active); in test [3], 73.1% (active); in [4] it was 80% (active); in test [5], 88.5% (active); in test [6], 102% (active). Besides, the inhibition is 89.4% (active) in test [7], 86.1% (active) in [8], 5.29% in [9] and 20.7% in test [10].
With `Cc1ccc(C#N)c(SCc2nnc(-c3ccc(Cl)cc3)o2)n1`, the inhibition is 67.8% (active) in [1]; 54.9% (active) in test [2]; 30.4% in test [3]; 28.1% (active) in test [4]; 30.7% (active) in [5]; -14.8% in test [6]. For the same compound, the inhibition in test [7] was 21.1%; in test [8], 7.27%; in test [9] it was 59.4% (active); in test [10], 85.4% (active).
On to `CCC(C)(C)c1ccc(Oc2ccc(N)cc2)cc1`, for which the inhibition is 64.5% (active) in test [1]; 52.2% (active) in test [2]; 51.2% (active) in [3]; 48% (active) in test [4]; 57.4% (active) in [5]; 87.3% (active) in test [6]. For the same compound, the inhibition in [7] was 72.8% (active); in test [8] it was 63.9% (active); in test [9], 90.3% (active); in test [10], 95.4% (active).
Turning to `CCC1=C(CC2NCCc3ccccc32)CC2c3cc(OC)c(OC)cc3CCN2C1` (stereo not given), the inhibition is 90.6% (active) in test [1]; 84.9% (active) in [2]; 63.7% (active) in test [3]; 85.7% (active) in [4]; 87.4% (active) in test [5]; 98.3% (active) in [6]. Further, the inhibition in [7] is 88.3% (active); in test [8], 93.9% (active); in [9] it was 47.1% (active); in test [10], 52.6% (active).

The record behind these values is PubChem BioAssay.
